Vif imaging – HIV Vif self-association inhibitors, primary screen, imaging, HEK293T, single point | HEK293T cells, Vif self-association by quenched fluorescence, 24 h | inhibition, % at 7.49 µM | 0.35% of 340,000 active; in the data active = inhibition above about 50%, passing the limit was not always enough; inconclusive = no clear call, values can overlap the other calls; inactive = below about 31%
HSF1 activator – HSF-1 activators, primary screen, NIH3T3-HGL cells, MG132 stress, luminescence, single point | NIH3T3-HGL HSF-1 luciferase reporter, 8 h; 100% = twice DMSO control signal | activation, % at 9 µM | 1.7% of 300,000 active;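 active = mean replicate activation of at least 50% with a set share of replicates each reaching 50%; inconclusive = only one of those two conditions met; inactive = mean below 50% and too few replicates reaching it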;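 note: 0% = median of the neutral control wells and 100% = twice that signal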
HSF1 inh – HSF1 inhibitors in luciferase reporter cells, primary screen, cell-based, NIH3T3, luminescence | 0.77% of 300,000 active | activity change, negative = inhibition, % at 7.5 µM (by protocol) | AID 2098, 2009 | NIH3T3-HGL HSE-luciferase, MG132-induced, luminescence 8 h; stronger effect = lower value;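 active = more than half of replicate wells show activity change below -50%, luminescence cut by over half; inconclusive = some wells, but at most half, below -50%; inactive = no replicate well below -50%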;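 note: luciferase reports HSF-1 transcriptional activity via heat shock element; 0% = median of DMSO wells and -100% = zero luminescence signal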
esBAF inh – Bmi1 luciferase reporter increase in mESCs, primary screen, esBAF inhibitor project, mouse ES cells, Bmi1 luciferase knock-in, single point | 24 h; 100% = twice the neutral-well signal | reporter increase, % at 12.5 µM | 2% of 350,000 active | AID 602393, 2012; in the data active = activation above about 40%; inconclusive = no clear call, values can overlap the other calls;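 note: 0% = median of the plate's neutral control wells and 100% = double that signal; a rise in the Bmi1 reporter signal indicates esBAF inhibition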
Numbers without * were called inactive; ? = inconclusive; . = no result shown. Rows were chosen to be rich in hits. Some 3.4% of all compounds tested hit in one or more screens of this group.

SMILES	Vif imaging	HSF1 activator	HSF1 inh	esBAF inh
COc1ccccc1OCc1cc(C(=O)N2CCCC(OCc3cccnc3)C2)no1 (stereo unspecified)	-4.1	62.9*	38.6	.
COc1ccc(Cc2nnc(-c3ccccc3)o2)cc1	-1.2	42.4	20.1	?
N#Cc1cc2nc(O)c(O)nc2cc1[N+](=O)[O-]	51.1*	.	.	-0.4
CSc1ccccc1OCc1cc(C(=O)N2CCCC(C)C2)no1 (stereo unspecified)	-12.9	49.8	17.5	61.8*
COC(=O)/C=C/C(=O)Nc1cccc(C(F)(F)F)c1	-15.1	92.9*	51.3	.
COCCCN=C1NN=C(c2cc(C)n(-c3ccccc3F)c2C)CS1	-4.4	-47.8	-41.7	.
COC(=O)C1=C(C)N(Cc2ccc(C)cc2)C(=O)/C1=C\c1cc(OC)c(OC)c(OC)c1	0.5	97.8*	71.7	.
Cc1ccc(/C=C/C(=O)c2ccc(O)cc2)cc1	10.0	27.5	20.3	.
C=CCN1C(=O)NC(c2ccccc2)(C(F)(F)F)S/C1=C(\C#N)c1nnc(N2CCOCC2)n1-c1ccccc1 (stereo unspecified)	0.2	83.4*	37.4	.
CC1CCCN(C(=O)C2CCN(S(=O)(=O)c3ccc4c(c3)CC(C)N4C(=O)C3CC3)CC2)C1 (stereo unspecified)	-4.5	-75.5	-68.5*	-2.2
N/C(=N\OC(=O)c1cccc(Cl)c1)c1cccnc1	-15.1	4.7	15.7	73.4*
CC(C)(C)OC(=O)N/N=C/c1ccc(Br)cc1	0.7	52.8*	18.0	.
CC(=O)Cc1nsc(NC(=O)c2ccc(-c3ccccc3Cl)o2)n1	.	31.9	3.0	.
C[C@@H]1CCCCO[C@@H](CN(C)S(=O)(=O)c2ccccc2)[C@@H](C)CN([C@@H](C)CO)C(=O)c2cc(NS(=O)(=O)c3cccs3)ccc2O1	.	.	.	10.4
Cc1ccc(OCC(=O)N2CCc3ccccc32)cc1	-0.7	66.8*	36.7	41.0
O=C(CCCCCN1C(=O)c2ccccc2C1=O)Nc1ccc(C(=O)O)cc1	-20.4	63.2*	27.6	-7.2
Nn1c(SCc2cccc(C(F)(F)F)c2)nnc1-c1ccco1	-1.3	26.6	4.3	.
O=C(C[C@@H]1CC[C@H](NC(=O)NC2CCCC2)[C@@H](CO)O1)NCc1ccc(F)cc1	.	.	.	-1.0
O=C(CCC(=O)c1ccccc1)Nc1cccnc1	.	44.1	-6.1	-3.2
Oc1ccc2ccccc2c1CN1CCOCC1	-2.3	82.8*	70.6	-2.6
COc1cc2ccccc2cc1C(=O)NC1CCCCC1	-5.3	.	.	45.5*
C[C@@H]1CN([C@@H](C)CO)C(=O)c2cc(NC(=O)Nc3ccccc3)ccc2O[C@@H]1CN(C)Cc1ccc(Cl)c(Cl)c1	.	.	.	5.6
NCCCCCC(=O)Nc1ccncc1	59.9*	5.7	-0.9	.
C[C@H]1CN([C@@H](C)CO)C(=O)c2cccc(NS(=O)(=O)c3cn(C)cn3)c2O[C@H]1CN(C)C(=O)Nc1ccc(C(F)(F)F)cc1	.	.	.	-0.2
Nc1ncnc2c1ncn2C1O[C@H](CO)[C@@H](O)[C@@H]1O (stereo partly specified)	0.5	.	.	-3.6
SMILES	Vif imaging	HSF1 activator	HSF1 inh	esBAF inh
Cc1cccc(CS(=O)(=O)Cc2ccc(C(=O)NCc3cccs3)o2)c1	-2.4	-79.2	-71.5*	-6.8
CCCc1cc2c(=O)c(-c3ccccn3)coc2cc1OC	2.8	46.6	15.1	99.6*
C[C@H]1CN([C@@H](C)CO)S(=O)(=O)c2ccc(C#Cc3cccc(F)c3)cc2O[C@H]1CN(C)CC1CC1	.	.	.	-6.8
COc1ccccc1CNc1nc2cc(-c3sccc3C)sc2c(=O)n1C	3.2	.	.	65.8*
Cc1ccc(N(CC(=O)Nc2ccc3c(c2)OCCO3)S(=O)(=O)c2c(C)n[nH]c2C)cc1	4.2	-4.8	-1.8	-0.1
COc1cccc(NC(=O)c2ccc3nsnc3c2)c1	5.8	0.9	20.7	56.3*
CCCC#Cc1ccc2c(c1)O[C@H](CN(C)C(=O)C1CCC1)[C@H](C)CN([C@@H](C)CO)S2(=O)=O	.	.	.	-7.1
C[C@H]1CN([C@@H](C)CO)C(=O)Cc2cc(NC(=O)CCN3CCOCC3)ccc2O[C@H]1CN(C)S(=O)(=O)c1ccc(Cl)cc1	.	.	.	9.2
CCCCN1CC(O)=C(c2nc3ccccc3[nH]2)C1=N	0.6	35.6	0.7	58.5*
C/C(Cc1ccccc1)=N\NC(=O)CNC(=O)Cc1ccccc1	6.1	-2.9	-1.2	.
CCn1nc(C(=O)N2CCN(Cc3nc4ccccc4s3)CC2)c2ccccc2c1=O	1.1	.	.	53.2*
CC(/C=N/NC(=O)c1n[nH]c2c1CCC2)=C\c1ccccc1	38.2	-5.4	2.1	.
C[C@@H]1CCCCO[C@@H](CN(C)C(=O)Cc2ccccc2)[C@@H](C)CN([C@@H](C)CO)C(=O)c2cc(NS(=O)(=O)c3ccc(F)cc3)ccc2O1	.	.	.	1.5
O=C(Cn1nc(-c2ccccc2)ccc1=O)NCC1CCCO1 (stereo unspecified)	-6.4	4.7	-4.5	-9.1
Cc1ccc(NC(=O)c2cnn(-c3ccccc3)c2C)cc1	-2.2	72.0*	36.7	-22.9
CN(C)C(=O)[C@@H]1[C@@H](CO)[C@@H]2Cn3c(ccc(C4=CCCCC4)c3=O)[C@@H]2N1CC1CC1	.	.	.	-4.9
O=C(Nc1ccc2c(c1)oc1ccccc12)c1ccncc1	-7.4	14.9	13.3	31.6
Cc1ccc(-n2ncc3ccccc3c2=O)cc1Cl	.	88.2*	74.7	.
NC(CSCc1cccc(Br)c1)C(=O)O (stereo unspecified)	-5.7	78.6*	39.2	.
CN(C)CC(=O)N[C@@H]1CC[C@@H](CC(=O)NCc2ccc(Cl)cc2)O[C@H]1CO	.	.	.	7.4
COc1ccc(S(=O)(=O)N(C)C[C@H]2Oc3ncc(-c4ccncc4)cc3C(=O)N([C@@H](C)CO)C[C@H]2C)cc1	.	.	.	-6.3
C[C@@H]1CN([C@H](C)CO)S(=O)(=O)c2ccc(-c3cncnc3)cc2O[C@@H]1CN(C)C(=O)C1CCC1	.	.	.	-0.7
Cc1noc(C)c1S(=O)(=O)N(C)C[C@H]1OCCCC[C@@H](C)Oc2ccc(NC(=O)CCCN(C)C)cc2C(=O)N([C@@H](C)CO)C[C@H]1C	.	.	.	-0.6
COc1ccc(-c2nc3ccccc3o2)cc1OC	17.5	?	27.0	3.4
COCCCNC(=O)c1cn(CCOC)c(=O)c2c1c1ccccc1n2C	-10.5	5.0	2.4	0.0
SMILES	Vif imaging	HSF1 activator	HSF1 inh	esBAF inh
CCC(C)c1ccc(OCC(=O)Nc2cccc(C(=O)Nc3ccc(C(=O)O)cc3)c2)cc1 (stereo unspecified)	-9.1	16.3	13.5	47.3*
CCCc1ccc2oc(C(=O)NCCc3nc(C(=O)OCC)cs3)c(C)c2c1	.	29.1	18.4	.
CCN(CC(=O)Nc1ccc2c(c1)OCCO2)C(=O)COc1cc(C)ccc1Cl	9.3	-3.5	-1.3	2.4
CN1CCN(C(=O)C[C@@H]2CC[C@H]3[C@@H](COC[C@@H](O)CN3Cc3ccc4c(c3)OCO4)O2)CC1	.	.	.	-3.0
CCOC(=O)C1CCCN(CCC(=O)Nc2cc(C)cc(C)c2)C1 (stereo unspecified)	2.6	-5.3	0.7	.
N/C(=N\OC(=O)c1ccccc1)c1cccnc1	2.0	26.2	16.1	56.3*
Cc1nc(SCC(=O)c2cccs2)c2oc3ccccc3c2n1	1.9	50.8*	33.0	.
